ASM inhibitor: human S-ASM enzyme inhibition; P17405; placental ASM, HMU-PC fluorogenic substrate, 60 min; Potency, µM (series often up to 57.5 µM), for inactives: at the top dose activity change, negative = inhibition, usual class: inhibitors; 0.006% of 340,000 active; further: potency means the concentration at half of the fitted maximal effect
Target sequence (P17405 47-631 limits assumed): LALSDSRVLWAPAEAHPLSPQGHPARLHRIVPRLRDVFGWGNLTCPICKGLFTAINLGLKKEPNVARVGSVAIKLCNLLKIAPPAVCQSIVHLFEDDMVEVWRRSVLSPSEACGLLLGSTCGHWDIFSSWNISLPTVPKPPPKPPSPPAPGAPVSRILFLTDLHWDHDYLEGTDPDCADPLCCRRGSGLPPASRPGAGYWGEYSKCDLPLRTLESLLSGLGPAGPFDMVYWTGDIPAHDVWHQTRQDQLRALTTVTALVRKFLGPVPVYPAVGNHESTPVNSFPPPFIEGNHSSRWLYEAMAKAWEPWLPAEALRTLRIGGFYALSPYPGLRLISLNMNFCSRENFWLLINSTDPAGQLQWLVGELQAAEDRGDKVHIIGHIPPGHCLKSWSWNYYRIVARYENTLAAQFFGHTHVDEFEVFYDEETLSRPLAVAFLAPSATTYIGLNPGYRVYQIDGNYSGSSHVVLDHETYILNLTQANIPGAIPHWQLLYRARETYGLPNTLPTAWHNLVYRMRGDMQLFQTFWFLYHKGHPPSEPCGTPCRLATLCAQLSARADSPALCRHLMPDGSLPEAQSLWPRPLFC
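qHTS format. ASM enzyme prepared from human placenta hydrolyses the fluorogenic substrate HMU-PC0 (9 uM final) over 60 min at 37 °C after a 10 min compound preincubation.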
IL1B secr inh: inflammasome signaling inhibition, IL-1 beta readout; 4.7% of 360,000 active; THP-1 LPS/ATP IL-1B secretion, AlphaLISA, 16 h; hits give low values; activity change, % at 57.5 µM; in the data active means activity change below about -50%; inconclusive means mostly about -30% to -49%; further: on the % scale 0 is the no-effect control and ±100 the full control effect
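Secreted IL-1B measured by AlphaLISA bead assay after 16 h compound exposure of THP-1 cells; compounds (final up to 57.5 uM) added 1 h before LPS (250 ng/mL) and ATP (1.25 mM) stimulation; lower signal means less secretion.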
HepG2 tox: counter-screen for TGF-b inhibitors: cytotoxicity in HepG2 cells. Potency, µM (top dose mostly 46.1 µM), for the others: at the highest dose activity change, negative = cytotoxicity, most hits filed as cytotoxic. AID 588856. HepG2 CAGA-GFP viability, ATP luminescence, 18 h. 0.76% of 410,000 active; further: potency means the concentration at half of the fitted maximal effect
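HepG2 CAGA-GFP cells (1000/well, DMEM with 1% FBS) received compound, then TGF-beta at 500 pg/mL final, and were incubated 18 hours at 37 degrees C. Viability was read by CellTiter-Glo luminescence. Media-only wells were set as complete cell-killing and DMSO as no toxicity.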
TDP1 cell noCPT: qHTS for Inhibitors of human tyrosyl-DNA phosphodiesterase 1 (TDP1): qHTS in cells in absence of CPT | 15% of 420,000 active | DT40 Tdp1-/- hTDP1 cells, no CPT, ATP luminescence, 48 h | Potency, µM (series often up to 46.2 µM), for inactives: top-dose activity change, negative = growth inhibition, actives largely listed as inhibitors; further: potency means the concentration at half of the fitted maximal effect; on the % scale 0 is the no-effect control and ±100 the full control effect; nearly all actives have a fitted effect of over 55% in size
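No-CPT arm: Tdp1-/-;hTDP1 DT40 cells (400/well) plus compounds, incubated ≥48 hr at 37 °C. Readout CellTiter-Glo luminescence.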
DT40 TDP1 CPT: DT40-hTDP1 cell growth loss with CPT. 12% of 420,000 active. Potency, µM (top dose mostly 46.2 µM), without a hit: at the top dose activity change, negative = growth inhibition, most hits filed as inhibitors. chicken DT40 Tdp1-/-;hTDP1 cells + 20 nM CPT, ATP luminescence, 48 h; further: potency means the concentration at half of the fitted maximal effect; on the % scale 0 is the no-effect control and ±100 the full control effect; nearly all actives have a fitted effect of over 55% in size
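Cell growth measured by CellTiter-Glo luminescence after a minimum 48 h, 37 C compound exposure with 20 nM CPT in Tdp1-knockout DT40 cells stably expressing hTDP1, seeded 400/well; qHTS titration format.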
TGFb inhibitor: blocks TGF-b signaling | HepG2 CAGA-GFP TGF-b/SMAD3 reporter, GFP fluorescence, 18 h; TGF-beta stimulated, 500 pg/mL final | Potency, µM (titrated, usually from 46.1 µM), inactives show at the top dose activity, negative = inhibition, usual class: inhibitors | 1.2% of 410,000 active | AID 588855; further: potency means the concentration at half of the fitted maximal effect; on the % scale 0 is the no-effect control and ±100 the full control effect; nearly all actives have a fitted effect of over 65% in size
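Read-out: total well GFP (ex488/em500-530) summed from mean per-cell fluorescence. Cells: HEPG2 CAGA-GFP, 1% FBS DMEM, 18 h at 37 degrees C with 500 pg/mL final TGF-beta. Unstimulated wells served as the full-inhibition control; stimulated DMSO wells = 0%.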
An asterisk follows results filed as active; [ ] = another dose, or the depositor's remark. Sampled rows, rich in hits. Any-hit rate of the full collection: about 19%. Unless noted, the call rests on the fitted dose curve; in most records, active means well fitted curve in the direction sought with a large enough effect; inconclusive means small, poorly fitted or top-dose-only effect, or another doubt; inactive means no such curve, though single readings can be large; an effect the other way counts as inactive or inconclusive.

Screening O=C(NO)c1ccc(C(=O)N(C2CCCCC2)C2CCCCC2)cc1 returned ASM inhibitor -11%, IL1B secr inh 53, HepG2 tox -37%, TDP1 cell noCPT 21µM*, DT40 TDP1 CPT 16µM* and TGFb inhibitor -32%.
CCCC(=O)Nc1ccc(C(=O)/C=C/c2ccc(SC)cc2)cc1 was read as ASM inhibitor 175%, IL1B secr inh 0, HepG2 tox -33%, TDP1 cell noCPT 18µM*, DT40 TDP1 CPT 13µM* and TGFb inhibitor -5%.
Screening COc1cc(-c2nn3c(-c4ccccc4)nnc3s2)cc(OC)c1OC returned ASM inhibitor 0%, IL1B secr inh 27, HepG2 tox -8%, TDP1 cell noCPT inconclusive, DT40 TDP1 CPT inconclusive and TGFb inhibitor 19%.
For COc1cc(C(=O)NNC(=S)NC(=O)c2ccc(Cl)cc2)cc(OC)c1OC the results were ASM inhibitor 4%, IL1B secr inh 21, HepG2 tox -29%, TDP1 cell noCPT 23µM*, DT40 TDP1 CPT inconclusive and TGFb inhibitor inconclusive.
Screening COc1cc(=O)n2c(c1C(=O)NCc1ccc3c(c1)OCO3)CCN(C(=O)c1ccccc1F)CC2 returned TDP1 cell noCPT -15% and DT40 TDP1 CPT 4%.
Screening O=C(CN1C(=O)NC(CCc2ccccc2)C1=O)Nc1cccc(Br)c1 (stereo unspecified) returned ASM inhibitor -5%, IL1B secr inh -28, HepG2 tox -20%, TDP1 cell noCPT 16µM*, DT40 TDP1 CPT inconclusive and TGFb inhibitor -8%.
O=[N+]([O-])c1ccc(Cl)c2cccnc12 was read as ASM inhibitor 1%, IL1B secr inh -22, HepG2 tox 1%, TDP1 cell noCPT inconclusive, DT40 TDP1 CPT -26% and TGFb inhibitor -2%.
CSc1ncccc1C(=O)Nc1cccc(S(=O)(=O)N2CCCC2)c1 was read as ASM inhibitor -4%, IL1B secr inh 8, HepG2 tox 1%, TDP1 cell noCPT inconclusive, DT40 TDP1 CPT inconclusive and TGFb inhibitor -2%.
`COc1ccccc1NC1=C(Cl)C(=O)N(C2CCCCC2)C1=O` gave ASM inhibitor -8%, IL1B secr inh -12, HepG2 tox 2%, TDP1 cell noCPT 26µM*, DT40 TDP1 CPT 18µM* and TGFb inhibitor inconclusive.
Screening COc1ccc(N(C(=O)c2ccc(Cl)cc2)S(=O)(=O)c2ccc(C)cc2)cc1 returned HepG2 tox -7%, TDP1 cell noCPT 23µM*, DT40 TDP1 CPT inconclusive and TGFb inhibitor 12%.
Cc1cccc(CNC(=O)c2cnn(-c3nccc(-c4ccccc4C(F)(F)F)n3)c2C)n1 was read as TDP1 cell noCPT inconclusive and DT40 TDP1 CPT 9%[9.04 µM].
Screening CC(C)c1ccc(/C=C2\SC(=O)N(CC(=O)NC3CCS(=O)(=O)C3)C2=O)cc1 (stereo unspecified) returned ASM inhibitor -13%, IL1B secr inh -30, HepG2 tox -30%, TDP1 cell noCPT 16µM*, DT40 TDP1 CPT 23µM* and TGFb inhibitor -12%.
For CCOc1ccc(NC(=O)Nc2cc(OCC(F)(F)F)cc(OCC(F)(F)F)c2)cc1 the results were ASM inhibitor -1%, IL1B secr inh -3, HepG2 tox -16%, TDP1 cell noCPT 2.9µM*, DT40 TDP1 CPT 2.9µM* and TGFb inhibitor -16%.
Screening Oc1ccc2oc3c(c2c1/C=N/n1cnnc1)CCCC3 returned ASM inhibitor -1%, IL1B secr inh 38, HepG2 tox -2%, TDP1 cell noCPT inconclusive, DT40 TDP1 CPT -21% and TGFb inhibitor 1%.
For O=C(N/N=C/c1cn(-c2cccs2)nc1-c1ccccc1)c1ccccc1O the results were ASM inhibitor -17%, IL1B secr inh 77, HepG2 tox -47%, TDP1 cell noCPT 8.2µM*, DT40 TDP1 CPT 13µM* and TGFb inhibitor 11µM*.
`O=C(COC(=O)c1cc(-c2cccs2)nc2ccccc12)c1ccc(Br)cc1` gave HepG2 tox 5%, TDP1 cell noCPT inconclusive, DT40 TDP1 CPT -17% and TGFb inhibitor 16%.
Screening CC(C)NC(=O)c1ccccc1NC(=O)C1COc2ccccc2O1 (stereo unspecified) returned ASM inhibitor 0%, IL1B secr inh 0, HepG2 tox 2%, TDP1 cell noCPT 21µM*, DT40 TDP1 CPT inconclusive and TGFb inhibitor -2%.
For CC(=O)NCCC1CCN(C(=O)C2CCC(=O)N(C3CCCC3)C2)CC1 (stereo unspecified) the results were ASM inhibitor 3%, IL1B secr inh 6, HepG2 tox 9%, TDP1 cell noCPT 6%, DT40 TDP1 CPT 0% and TGFb inhibitor -4%.
Screening C[C@H]1CN=C(Nc2ccccc2)N1CCC1CCCC1 returned ASM inhibitor 4%, IL1B secr inh 0, HepG2 tox 4%, TDP1 cell noCPT 23µM*, DT40 TDP1 CPT inconclusive and TGFb inhibitor 2%.
`COc1ccccc1-c1nnc(SC2CCc3ccccc3NC2=O)s1` (stereo unspecified) gave ASM inhibitor -13%, IL1B secr inh -13, HepG2 tox 1%, TDP1 cell noCPT inconclusive, DT40 TDP1 CPT inconclusive and TGFb inhibitor 13µM*.
Cn1c(=O)n(C)c2cc(N3CCCCC3)c(NC(=O)c3ccc(C(C)(C)C)cc3)cc21 was read as HepG2 tox -17%, TDP1 cell noCPT inconclusive, DT40 TDP1 CPT inconclusive and TGFb inhibitor 0%.
`Cc1ccc(Cn2c(=N)n(CC(=O)c3ccc([N+](=O)[O-])cc3)c3ccccc32)cc1` gave ASM inhibitor -10%, IL1B secr inh -102*, HepG2 tox -25%, TDP1 cell noCPT 2.9µM*, DT40 TDP1 CPT 4.6µM* and TGFb inhibitor -22%.

Screening data from PubChem.
